GRIN3A LBD mod: modulates the human NR3A ligand-binding domain; NR3A LBD differential scanning fluorimetry, Tm shift; 0% = protein alone, 100% = glycine-bound protein; Tm shift relative to glycine control, % at 25 µM; hit rate 2.5% among 340,000; AID 1259313;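 active = melting temperature shift of at least 10% of the positive control shift, at one fixed dose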
Gli-Sufu block: Gli-Sufu pathway antagonism; Sufu-KO-LIGHT fibroblasts, Gli luciferase reporter luminescence; inhibition, % at 5 µM; hit rate 0.74% among 340,000;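 active = inhibition above about 55%, limit read from the data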
CSC inhib: blocks cancer stem cells; inhibition, % at 7.5 µM; hit rate 1.1% among 300,000; cancer stem cell-like cells viability, luminescence; in the data active = inhibition above about 75%; tested in HMLE shEcad cells
Mdm2-MdmX inh: inhibitors of human Mdm2/MdmX interaction. O15151+Q00987. hit rate 3% among 330,000. SaOS-2 split-luciferase Mdm2/MdmX complementation, luminescence. inhibition, % at 8 µM;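 active = inhibition of at least 50% at 8 µM in the primary screen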
Target sequence (O15151 whole entry, looked up): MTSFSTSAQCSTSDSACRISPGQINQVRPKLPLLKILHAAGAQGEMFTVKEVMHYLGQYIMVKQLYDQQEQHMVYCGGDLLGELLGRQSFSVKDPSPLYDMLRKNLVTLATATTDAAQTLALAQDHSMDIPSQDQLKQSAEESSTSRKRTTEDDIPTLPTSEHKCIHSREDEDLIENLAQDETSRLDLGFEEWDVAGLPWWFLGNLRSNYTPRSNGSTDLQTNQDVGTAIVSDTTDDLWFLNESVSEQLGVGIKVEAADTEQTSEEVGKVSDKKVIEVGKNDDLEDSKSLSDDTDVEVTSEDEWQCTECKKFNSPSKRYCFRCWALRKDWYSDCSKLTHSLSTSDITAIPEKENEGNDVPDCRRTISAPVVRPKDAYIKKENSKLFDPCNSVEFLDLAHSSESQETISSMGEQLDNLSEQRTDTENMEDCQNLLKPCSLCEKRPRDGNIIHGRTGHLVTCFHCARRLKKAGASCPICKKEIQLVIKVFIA
Target sequence (Q00987 whole entry, looked up): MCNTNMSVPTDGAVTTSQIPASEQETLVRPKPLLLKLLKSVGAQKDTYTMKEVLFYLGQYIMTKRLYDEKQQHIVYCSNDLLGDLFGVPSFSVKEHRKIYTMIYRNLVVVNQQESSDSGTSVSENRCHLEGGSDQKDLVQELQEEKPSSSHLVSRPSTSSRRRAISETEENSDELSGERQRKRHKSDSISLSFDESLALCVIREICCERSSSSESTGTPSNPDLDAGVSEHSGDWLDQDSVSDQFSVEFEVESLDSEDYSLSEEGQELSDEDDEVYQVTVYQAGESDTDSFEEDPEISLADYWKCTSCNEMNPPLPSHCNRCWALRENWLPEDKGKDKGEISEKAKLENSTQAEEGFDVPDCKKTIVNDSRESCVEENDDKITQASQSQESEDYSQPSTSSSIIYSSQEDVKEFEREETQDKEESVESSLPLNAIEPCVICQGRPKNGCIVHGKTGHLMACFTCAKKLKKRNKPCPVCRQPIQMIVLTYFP
MPTP block: blocks calcium-induced mitochondrial swelling | isolated mouse mitochondria, Ca2+ swelling absorbance, 30 min | inhibition, % at 10 µM | hit rate 1.4% among 360,000 | AID 602449;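 active = inhibition of 50% or more, scaled per plate between neutral and stimulator controls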
Beta cell apopt: blocks beta cell apoptosis; INS-1E cytokine-induced death, ATP luminescence, 48 h; percent of positive-control rescue, neutral wells zero; hit rate 0.8% among 300,000; protection from apoptosis, % (test concentration not listed);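 active = Every replicate reaches about 75%, or at least half do and their mean reaches it too, limit read from the data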;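 note: higher means more ATP so stronger rescue from cytokine killing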
Numbers stand for hits. Sampled rows, rich in hits. Any-hit rate of the full collection: about 6.6%.

Results for CCOc1cc(/C=C2/SC(=S)N(Cc3ccccc3)C2=O)ccc1O ?
GRIN3A LBD mod: inactive; Gli-Sufu block: inactive; CSC inhib: 76.3; Mdm2-MdmX inh: inactive; MPTP block: inactive; Beta cell apopt: inactive

How did COc1ccc(OC)c(S(=O)(=O)N/N=C(/C)c2c[nH]c3ccccc23)c1 do in these assays?
GRIN3A LBD mod: 25; Gli-Sufu block: inactive; CSC inhib: inactive; Mdm2-MdmX inh: inactive; MPTP block: inactive; Beta cell apopt: inactive

How did O=C(Nc1cccc(-c2cn3cccnc3n2)c1)Nc1ccccc1F do in these assays?
GRIN3A LBD mod: 12; Gli-Sufu block: inactive; CSC inhib: inactive; Mdm2-MdmX inh: inactive; MPTP block: inactive; Beta cell apopt: inactive

Results for COCCn1c(=NC(=O)c2cc(-c3cccs3)nc3ccccc23)sc2cc(S(N)(=O)=O)ccc21 ?
GRIN3A LBD mod: 28.2; Gli-Sufu block: inactive; CSC inhib: inactive; Mdm2-MdmX inh: inactive; MPTP block: inactive; Beta cell apopt: inactive

What do the screens show for `COc1ccccc1C(=O)Nc1ccc2c(c1)OCCO2`?
GRIN3A LBD mod: inactive; Gli-Sufu block: inactive; CSC inhib: inactive; Mdm2-MdmX inh: inactive; MPTP block: inactive; Beta cell apopt: inactive

What do the screens show for `Cc1ccc(S(=O)(=O)NCC(=O)OCC(=O)N2N=C(c3ccc(Cl)cc3)CC2c2ccco2)cc1C` (stereo unspecified)?
GRIN3A LBD mod: 31.0; Gli-Sufu block: inactive; CSC inhib: inactive; Mdm2-MdmX inh: inactive; MPTP block: inactive; Beta cell apopt: inactive

What do the screens show for `CCOc1ccc(OCCCCn2cnc3ccccc3c2=O)cc1`?
GRIN3A LBD mod: inactive; Gli-Sufu block: inactive; CSC inhib: inactive; Mdm2-MdmX inh: inactive; MPTP block: inactive; Beta cell apopt: inactive

Results for Clc1cc(Cl)cc(CN2CCSCC2)c1 ?
GRIN3A LBD mod: inactive; Gli-Sufu block: inactive; CSC inhib: inactive; Mdm2-MdmX inh: inactive; MPTP block: inactive; Beta cell apopt: inactive

Results for CCS(=O)(=O)N1Cc2ccccc2CC1C(=O)NCCc1ccccc1 (stereo unspecified) ?
GRIN3A LBD mod: inactive; Gli-Sufu block: inactive; CSC inhib: inactive; Mdm2-MdmX inh: inactive; MPTP block: inactive; Beta cell apopt: inactive

What do the screens show for `CCCc1cc(=O)n(-c2nc3ccccc3s2)[nH]1`?
GRIN3A LBD mod: inactive; Gli-Sufu block: inactive; CSC inhib: 140.1; Mdm2-MdmX inh: inactive; MPTP block: inactive; Beta cell apopt: inactive

How did COc1ccc(NC(=O)CSc2cc(C)nc3c(-c4ccccc4)cnn23)cc1 do in these assays?
GRIN3A LBD mod: 64; Gli-Sufu block: inactive; CSC inhib: inactive; Mdm2-MdmX inh: inactive; MPTP block: inactive; Beta cell apopt: inactive

What do the screens show for `CCc1ccccc1NNC(=O)c1snnc1C`?
GRIN3A LBD mod: inactive; Gli-Sufu block: inactive; CSC inhib: inactive; Mdm2-MdmX inh: inactive; MPTP block: inactive; Beta cell apopt: inactive

What do the screens show for `NNC(=O)c1nn(-c2ccc(Cl)cc2)cc1O`?
GRIN3A LBD mod: inactive; Gli-Sufu block: inactive; CSC inhib: inactive; Mdm2-MdmX inh: inactive; MPTP block: inactive; Beta cell apopt: 75

How did O=S(=O)(N/N=C/c1ccccc1OCc1ccc(Cl)cc1)c1ccccc1 do in these assays?
GRIN3A LBD mod: 13; Gli-Sufu block: inactive; CSC inhib: inactive; Mdm2-MdmX inh: inactive; MPTP block: inactive; Beta cell apopt: inactive

Results for CC(=O)Nc1ccc(Nc2cc(C)c3ccccc3n2)cc1 ?
GRIN3A LBD mod: 13; Gli-Sufu block: inactive; CSC inhib: inactive; Mdm2-MdmX inh: inactive; MPTP block: inactive; Beta cell apopt: inactive

How did Cc1ccc(Sc2ncccc2NC(=O)c2ccccc2Cl)cc1 do in these assays?
GRIN3A LBD mod: 13.9; Gli-Sufu block: inactive; CSC inhib: inactive; Mdm2-MdmX inh: inactive; MPTP block: inactive; Beta cell apopt: inactive

Results for COC(=O)C1CCC(=O)N1C(c1ccc(OC)cc1)c1cc(OC)c(OC)c(OC)c1 (stereo unspecified) ?
GRIN3A LBD mod: inactive; Gli-Sufu block: inactive; MPTP block: inactive

Results for CN(C)CCCN(C(=O)COc1ccccc1)c1nc2ccc(Cl)cc2s1 ?
GRIN3A LBD mod: inactive; Gli-Sufu block: inactive; CSC inhib: inactive; Mdm2-MdmX inh: inactive; MPTP block: inactive; Beta cell apopt: inactive

How did COc1cccc(NC(=O)CN(C)C(=O)c2cn(-c3ccccc3)nc2-c2cccs2)c1 do in these assays?
GRIN3A LBD mod: 14; Gli-Sufu block: inactive; CSC inhib: inactive; Mdm2-MdmX inh: inactive; MPTP block: inactive; Beta cell apopt: inactive

Results for Cn1c(O)c(N=Nc2ccccc2)c2ccccc21 ?
GRIN3A LBD mod: inactive; Gli-Sufu block: inactive; CSC inhib: inactive; Mdm2-MdmX inh: inactive; MPTP block: inactive; Beta cell apopt: inactive

From PubChem BioAssay
